Screening data deposited in PubChem BioAssay by National Center for Advancing Translational Sciences (NCATS).
IMPase cell inh = membrane-permeable compound that blocks inositol monophosphatase; inhibition (IP1 accumulation), % at 46.1 µM; CHO-M1 cells, IP1 accumulation, HTRF TR-FRET ratio; 120,000 tested, under 10 active; P97697; AID 901; active = well fitted curve in the direction sought with a large enough effect in the signal ratio, not every such curve was filed as active; inconclusive = small, poorly fitted or top-dose-only effect, or a change in a side signal; inactive = no such curve, though single readings can be large or run the other way; the % refers to the signal ratio;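 note: cells stimulated with carbachol in lithium chloride buffer; plate controls were DMSO basal wells for no effect and reference inhibitor wells for full effect; higher means more IMPase inhibition seen as more IP1 and lower FRET ratio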
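CHO-M1 cells (CHO stably expressing M1 receptor), compound up to 46 uM final, stimulated with carbachol (50 uM as added) in buffer with 50mM LiCl, pH 7.4, 30 min at 37C. Cytosolic IP1 read by TR-FRET; AC50 from Hill fits.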
ALDH1A1 inh = inhibitors of human aldehyde dehydrogenase 1A1 | Purified ALDH1A1, NADH fluorescence, propionaldehyde substrate | Potency, µM (top dose mostly 75.3 µM), without a hit: at the top dose activity, negative = inhibition, actives largely listed as inhibitors | 220,000 tested, 7.3% active;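 note: potency is the fitted concentration of half-maximal effect; plate controls were no enzyme wells and a reference inhibitor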
HPGD inh = HPGD (human) dehydrogenase inhibition | purified HPGD, NADH fluorescence kinetic, PGE2 substrate | P15428 | Potency, µM, for the others: top-dose activity change, negative = inhibition, most hits filed as inhibitors | 150,000 tested, 4.3% active | AID 894; note: potency is the fitted concentration of half-maximal effect
Target sequence (P15428 whole entry, looked up): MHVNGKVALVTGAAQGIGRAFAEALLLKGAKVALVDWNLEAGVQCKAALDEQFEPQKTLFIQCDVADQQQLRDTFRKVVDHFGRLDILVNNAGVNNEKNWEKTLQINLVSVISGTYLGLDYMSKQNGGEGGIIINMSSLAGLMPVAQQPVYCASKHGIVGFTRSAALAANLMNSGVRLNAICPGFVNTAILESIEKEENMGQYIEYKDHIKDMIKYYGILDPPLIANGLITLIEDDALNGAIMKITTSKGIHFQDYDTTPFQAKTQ
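NADH formation kinetics: reaction with 30 uM PGE2 and 1 mM NAD+ (final), 20 nM enzyme, Tris-HCl pH 8 with Tween 20, after 15 min compound preincubation at room temperature. Fluorescence change, last versus first of five reads.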
* marks the source's active call; other numbers are inactive results; ? = inconclusive; . = no result shown; [ ] = another dose, or the depositor's remark. Only some compounds are listed: those with a hit (about 9% of all), similar ones and a draw of the others. Unless noted, calls come from the whole dose curve; as a rule, active = well fitted inhibition curve with a large enough effect (not every such curve was filed as active); inconclusive = small, poorly fitted or top-dose-only effect, or another doubt; inactive = no such curve, though single readings can be large or run the other way. Unless noted, % is set by controls: 0 for no effect and ±100 for the full control effect.

SMILES	IMPase cell inh	ALDH1A1 inh	HPGD inh
O=C(CSc1nccn1-c1ccccc1)c1ccc(Br)cc1	-2	?	-14%
CCC1OC(=O)C(C)[C@@H](O[C@H]2C[C@@](C)(OC)C(O)C(C)O2)C(C)[C@@H](O[C@@H]2OC(C)CC(N(C)C)C2O)[C@@](C)(O)CC(C)C2NC(COCCOC)O[C@H](C2C)[C@@]1(C)O (some centres undefined)	.	5%	-1%
Cc1ccnc2nc(C(=O)Nc3ccc4c(c3)OCO4)nn12	-3	4%	-3%
CC1(C(=O)OCC(=O)Nc2cccc(S(=O)(=O)NC3=NCCCCC3)c2)CC1(Cl)Cl (centres undefined)	.	-2%	.
N/C(Cc1ccc([N+](=O)[O-])cc1)=N\OC(=O)C(c1ccccc1)c1ccccc1	-9	-3%	.
O=C(OC(C(=O)NCc1ccc2c(c1)OCO2)c1ccc(Cl)cc1)c1ccco1 (centres undefined)	2	14µM*	28µM*
O=C1CCCN1CCCNC(=S)Nc1ccc(Cl)cc1Cl	.	10%	.
COc1ccc(NC(=O)C(c2ccc(OC)cc2)N(C)C(=O)c2cnccn2)cc1 (centres undefined)	1	?	?
COc1ccccc1OCc1ccc(C(=O)Nc2ccc(Cl)cn2)o1	.	-3%	.
COc1ccc(NC(=O)N2CC[C@@]3(CCCNC3)C2)cc1	.	14µM*	-4%
COc1ccc(Cl)cc1N1C(=N)SCC1=O	.	-1%	.
C=C1CCC(C2CC(=O)OC2=O)C(=O)CCC2C1CC2(C)C (centres undefined)	.	1%	-13%
CC(/C=C/C=C(C)/C=C/C(=O)O)=C\C=C\C=C(C)\C=C\C=C(C)\C=C\C(=O)O	.	32µM*	-21%
O=C(CCN1CCN(CC(=O)Nc2ccccc2F)CC1)Nc1ccccc1F	-2	?	-1%
CCCn1c(=O)c(C(=O)NNS(=O)(=O)c2ccc(Cl)cc2)c(O)c2ccccc21	.	32µM*	-20%
CC1(C)CC(=O)C2=C(C1)OC(N)=C(C#N)C21C(=O)N2CCCc3cccc1c32 (centres undefined)	2	7.1µM*	-9%
CCOc1ccc(NC(=O)C2CC=CCC2C(=O)O)cc1 (centres undefined)	9	-1%	-14%
CN(C)CCCO[C@H]1[C@@H]2OC(C)(C)O[C@@H]2O[C@@H]1[C@H](O)CO	-4[20.6 µM]	10%[20.9 µM]	3%
Cc1ccc(S(=O)(=O)NC2CCCC2)cc1C	0	?	-23%
Cc1cccc(C(OC(=O)c2ccco2)C(=O)NCc2ccccc2)n1 (centres undefined)	.	-9%	-13%
COc1ccccc1Cc1noc(COc2cccc(C)c2C)n1	2	3%	-7%
COc1ccc(CCN(Cc2ccccn2)C(=S)Nc2ccccc2C)cc1OC	.	20µM*	.
CCCCCNCCCCC	.	?	-4%
O=C(c1ccc(-c2nnc(Nc3ccccc3)c3ccccc23)cc1)N1C[C@H]2C[C@H](C1)c1cccc(=O)n1C2	6	13%	32µM*
CC(C)Oc1ccc(C(=O)Nc2ccc(Cl)c(S(=O)(=O)Nc3ccc(Cl)cc3)c2)cc1	.	2%	-26%
SMILES	IMPase cell inh	ALDH1A1 inh	HPGD inh
CC1(C)CC(=O)C=C(NC2CCCCCCC2)C1	6	1%	-11%
O=C(CSC1=NCCS1)Nc1cccc2ccccc12	-9	?	14µM*
COc1ccc(CCNC(=O)COC(=O)c2cnccn2)cc1	2	-4%	-6%
COc1ccc(OC)c(C2CC(=O)NC(SC)=C2C#N)c1 (centres undefined)	-4	-6%	-16%
N#Cc1ccc(/C=C/C(=O)c2ccccc2)cc1	.	8.9µM*	.
CC1(C)CC(=O)C(C=NCCN2CCN(CCc3ccccc3)CC2)=C(O)C1	7[1.84 µM]	-6%	-2%
COCCN=c1scc(-c2ccco2)n1/N=C/c1ccc(O)c(O)c1O	.	8.9µM*	.
CSc1ccc(-c2nnn(Cc3ccc(C)cc3)n2)cc1	4	2%	-12%
CCN(CC)c1ccc(/C=C2\CCC(/C=C(\C#N)C(=O)Nc3ccccc3F)=C2N2CCOCC2)cc1	6	?	11µM*
O=C(NCc1ccc(F)cc1)c1ccc(Nc2nc3ccccc3n3nnnc23)cc1	5	.	.
CC(=O)Oc1cccc(N2C(=O)C3C(C2=O)C2C=CC3C23CC3)c1 (centres undefined)	-3	20µM*	-14%
O=C(Nc1cccc(O)c1)c1cc2nc(-c3ccc(Br)cc3)cc(C(F)(F)F)n2n1	-3	.	.
CCc1cccc(CC)c1NC(=O)COC(=O)CCc1cc(OC)c(OC)c(OC)c1	8	-5%	-14%
CCn1c(=O)c2c(cnn2C)c2ccccc21	2	9%	32µM*
Cc1ccccc1OCC(O)Cn1c(SC(C)C)nc2c1c(=O)[nH]c(=O)n2C (centres undefined)	-1	7.1µM*	14µM*
O=C(O)/C(=C\c1ccccc1)c1ccccc1	.	11%[13.5 µM]	-13%
CCOC(=O)N1CCC(N2C(=O)c3ccccc3C2Nc2ccc(S(=O)(=O)N3CCCCC3)cc2)CC1 (centres undefined)	.	25µM*	.
COc1ccc2ccc3c(c2c1)N=CC1(O3)N(C)c2ccccc2C1(C)C (centres undefined)	8	13µM*	?
COc1ccccc1NS(=O)(=O)c1ccc(O)c(C(N)=O)c1	-6[1.84 µM]	?	-16%
COC(=O)Cc1ccc(NC(=O)c2ccccc2Br)cc1	.	-3%	.
